# Data taken from PubChem BioAssay.
# Where “and” joins values, the source holds several entries; their conditions need not be identical. Equal values may be shown once. Values without a mark were called inactive. No rule for the calls is given here.
# What was measured:
# [1] = system: Botulinum neurotoxin type F light chain protease (Clostridium botulinum); test: Clostridium botulinum type F light chain protease inhibitors, microsphere substrate cleavage, validation (AID 588459); conditions: multiplex microsphere protease substrate cleavage assay, flow cytometry; at 10 µM; active compounds read high
# [2] = molecular target: Botulinum neurotoxin type A (Clostridium botulinum) (UniProt P0DPI0); test: BoNT/A light chain protease inhibitors, biochemical, multiplex microsphere flow cytometry, validation set (AID 588460); conditions: at 10 µM, active compounds read high
# Sequence of Botulinum neurotoxin type A (Clostridium botulinum) (P0DPI0 whole entry, looked up): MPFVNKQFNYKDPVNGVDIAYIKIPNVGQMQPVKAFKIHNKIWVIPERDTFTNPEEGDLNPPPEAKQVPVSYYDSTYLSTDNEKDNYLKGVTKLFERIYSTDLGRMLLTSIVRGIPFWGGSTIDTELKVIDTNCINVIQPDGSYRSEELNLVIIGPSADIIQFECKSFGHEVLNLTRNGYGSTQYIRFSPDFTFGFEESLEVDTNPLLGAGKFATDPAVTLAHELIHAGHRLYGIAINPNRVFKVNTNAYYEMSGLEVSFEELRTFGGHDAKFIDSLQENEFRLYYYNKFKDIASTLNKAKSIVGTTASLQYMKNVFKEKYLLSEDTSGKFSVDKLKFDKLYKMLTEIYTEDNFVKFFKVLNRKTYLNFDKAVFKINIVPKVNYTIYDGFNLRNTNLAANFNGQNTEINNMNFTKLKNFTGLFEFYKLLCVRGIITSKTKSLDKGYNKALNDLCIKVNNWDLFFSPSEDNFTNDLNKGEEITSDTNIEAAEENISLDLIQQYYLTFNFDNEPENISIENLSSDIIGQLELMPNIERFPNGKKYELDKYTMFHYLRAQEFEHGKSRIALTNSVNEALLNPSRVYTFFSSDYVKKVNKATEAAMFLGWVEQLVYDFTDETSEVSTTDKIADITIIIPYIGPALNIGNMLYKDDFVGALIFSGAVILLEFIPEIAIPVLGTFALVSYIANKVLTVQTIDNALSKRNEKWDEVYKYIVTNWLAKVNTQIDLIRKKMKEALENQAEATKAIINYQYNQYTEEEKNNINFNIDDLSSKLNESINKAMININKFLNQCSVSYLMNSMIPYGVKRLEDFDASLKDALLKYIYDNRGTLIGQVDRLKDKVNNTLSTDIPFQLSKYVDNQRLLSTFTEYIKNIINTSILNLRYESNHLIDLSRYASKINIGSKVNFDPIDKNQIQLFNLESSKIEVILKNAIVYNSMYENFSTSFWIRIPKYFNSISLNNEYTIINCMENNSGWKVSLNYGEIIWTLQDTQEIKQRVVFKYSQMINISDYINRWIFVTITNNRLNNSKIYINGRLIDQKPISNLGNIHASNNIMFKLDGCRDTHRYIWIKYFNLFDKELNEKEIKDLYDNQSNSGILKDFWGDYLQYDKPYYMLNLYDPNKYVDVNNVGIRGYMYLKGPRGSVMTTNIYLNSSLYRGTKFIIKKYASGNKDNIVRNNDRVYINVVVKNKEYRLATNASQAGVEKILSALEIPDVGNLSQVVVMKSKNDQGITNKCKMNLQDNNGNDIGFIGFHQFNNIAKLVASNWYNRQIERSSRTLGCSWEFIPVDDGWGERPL
# [3] = molecular target: Lethal factor (Bacillus anthracis) (UniProt P15917); test: Bacillus anthracis lethal factor inhibition, microsphere flow cytometry protease assay, validation at 10 µM (AID 588461); conditions: multiplex microsphere protease cleavage assay, active compounds read high
# Sequence of Lethal factor (Bacillus anthracis) (P15917 whole entry, looked up): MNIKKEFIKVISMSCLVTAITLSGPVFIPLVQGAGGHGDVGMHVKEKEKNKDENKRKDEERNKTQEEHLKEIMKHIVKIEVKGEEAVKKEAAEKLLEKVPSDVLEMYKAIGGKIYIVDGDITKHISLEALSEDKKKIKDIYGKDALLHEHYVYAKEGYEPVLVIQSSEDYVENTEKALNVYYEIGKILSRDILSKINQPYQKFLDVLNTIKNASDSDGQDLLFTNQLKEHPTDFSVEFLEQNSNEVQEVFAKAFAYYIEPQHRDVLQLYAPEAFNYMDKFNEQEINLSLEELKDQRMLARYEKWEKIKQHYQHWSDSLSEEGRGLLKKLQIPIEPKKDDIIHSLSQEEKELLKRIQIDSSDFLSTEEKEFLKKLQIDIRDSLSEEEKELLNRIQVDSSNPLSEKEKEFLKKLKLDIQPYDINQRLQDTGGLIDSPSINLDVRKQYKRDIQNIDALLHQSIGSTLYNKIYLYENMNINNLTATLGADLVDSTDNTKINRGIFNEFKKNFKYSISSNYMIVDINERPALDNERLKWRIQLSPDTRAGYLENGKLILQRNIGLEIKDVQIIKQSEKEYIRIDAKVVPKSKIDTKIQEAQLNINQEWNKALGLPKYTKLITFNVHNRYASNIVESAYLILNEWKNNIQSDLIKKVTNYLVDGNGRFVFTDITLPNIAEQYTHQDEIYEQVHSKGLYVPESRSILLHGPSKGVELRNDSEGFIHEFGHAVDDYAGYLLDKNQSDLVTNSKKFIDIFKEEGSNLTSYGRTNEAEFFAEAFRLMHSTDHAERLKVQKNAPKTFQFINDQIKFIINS
SMILES,inhibition [1],inhibition [2],inhibition [3]
O=C1OCCN1/N=C/c1ccc([N+](=O)[O-])o1,2.9%,-0.4%,-8.7%
c1cc(-c2ccncc2)ccn1,0.7%,-1.9%,
CNC[C@H](O)c1cccc(O)c1,1.5%,2.2%,
Cc1[nH]c2ccccc2c1/C=C/c1nc2ccccc2c(=O)n1CCO,0%,-0.4%,0.2%
COc1ccccc1/C=C/CN1CCN(Cc2ccc(F)cc2)C(CCO)C1 (configuration not stated),5.5%,-0.2%,-1.4%
CC(=Nc1ccccc1)C1=C(O)CCCC1=O,-3.4%,-0.9%,-5.7%
CC(C)(C)NC[C@H](O)COc1nsnc1N1CCOCC1,0.1%,0%,-3.8%
CC(C)Cc1nc(NCCN2CCOCC2)c(C#N)c2c1COC(C)(C)C2,-1.6%,-0.8%,-3%
C#CCN(C)Cc1ccccc1,2.5%,-0.5%,-2.8%
N=c1nc(N2CCCCC2)cc(N)n1O,-2.3%,-0.7%,0.9%
CC(=O)c1c(C)[nH]c(C(=O)OCc2ccccc2)c1C,2.9%,0.8%,-6.6%
NC(N)=NC(N)=NCCc1ccccc1,-1%,-0.8%,
COc1ccccc1OS(=O)(=O)c1ccc(NC(C)=O)cc1,-1.9%,1.2%,3%
COc1ccc(OC)c(S(=O)(=O)N2CCCc3ccccc32)c1,-4.6%,-0.4%,-0.9%
Cc1nnc(SCC(=O)N2CCCC(C(=O)c3ccc(Cl)cc3)C2)o1 (configuration not stated),2.8%,0.9%,-6.4%
Nc1nc(SCc2ccc([N+](=O)[O-])cc2)c2ncn(C3OC(CO)C(O)C3O)c2n1 (configuration not stated),0.3%,1%,5%
CCOC(=O)C1C(=O)OC2(CCOC(C)(C)C2)C1C(=O)OCC (configuration not stated),-2.7%,-0.2%,-0.1%
Cc1oc2c(CN3CCCC3)c(O)ccc2c(=O)c1-c1ccc(Cl)cc1,-1.2%,-0.3%,-0.5%
CCc1oc2ccccc2c1C(=O)c1cc(Br)c(O)c(Br)c1,-6.8%,-0.5%,-0.4%
NC12CC3CC(CC(C3)C1)C2,-1.1%,-0.6%,
COc1cccc2c1OCC1COc3c(c(=O)n(C)c(=O)n3C)C21 (configuration not stated),1.5%,0.5%,0.2%
CS(=O)(=O)Nc1ccc([N+](=O)[O-])cc1Oc1ccccc1,0%,-0.9%,
N/C(=N\OC(=O)c1cccc(Br)c1)c1ccncc1,0.8%,0.4%,-3.1%

SMILES,inhibition [1],inhibition [2],inhibition [3]
CCOC(=O)c1ccccc1NC(=O)c1ccc(F)cc1,-1.8%,-1%,-0.1%
COc1ccc(-c2cc(=O)oc3cc(OC(C)C(=O)O)ccc23)cc1 (configuration not stated),0.9%,2%,9.7%
Cn1cc(CN(CCO)Cc2cccs2)c(-c2cccc(Cl)c2)n1,1.3%,1.3%,-1.3%
COc1ccc(CN2CCCCC2C(=O)Nc2ccc(OC)c(OCC(C)C)c2)cc1OC (configuration not stated),0.9%,0.2%,-1.3%
NCCCC(N)(C(=O)O)C(F)F (configuration not stated),-3%,0.5%,-2.1%
NS(=O)(=O)c1cc2c(cc1Cl)NC(C(Cl)Cl)NS2(=O)=O (configuration not stated),-0.3%,0.1%,-3%
Cc1ccc2c(c1)C1CN(C)CCC1N2S(=O)(=O)c1ccc(Oc2ccc([N+](=O)[O-])cc2)cc1 (configuration not stated),2.6%,0.4%,8.4%
O=[N+]([O-])c1cc(/C=N/n2cnnc2)ccc1N1CCCC1,-0.9%,-0.6%,-3.3%
O=c1oc2c(CN3CCCCC3)c(O)ccc2c2c1CCCCC2,4.3%,0.5%,1.1%
NC12CC3CC(C1)CC(O)(C3)C2,4.4%,-0.4%,-0.7%
CNCCC(Oc1ccc(C(F)(F)F)cc1)c1ccccc1 (configuration not stated),-3.3%,0.6%,
CCC1CCc2c(sc(NC(=O)c3cccnc3)c2C(N)=O)C1 (configuration not stated),-4.8%,-2.3%,-6.2%
O=C(N/N=C\c1cc([N+](=O)[O-])ccc1N1CCOCC1)c1ccccn1,-0.1%,-1.3%,2.6%
CCN(CC)CC#CCOC(=O)C(O)(c1ccccc1)C1CCCCC1 (configuration not stated),-1.7%,0.6%,
C[C@@H]1C[C@H]2[C@@H]3C[C@H](F)C4=CC(=O)C=C[C@]4(C)[C@@]3(F)[C@@H](O)C[C@]2(C)[C@@]1(O)C(=O)CO,0.3%,0.4%,0.5%
CSCC[C@H](NC(=O)Nc1ccc(C)cc1C)C(=O)O,-2.1%,1.4%,0.5%
c1ccc(-c2ccccn2)nc1,-0.7%,0.3%,6.3%
COc1cc(C(=O)Nc2ccc(N(C)C)cc2)c([N+](=O)[O-])cc1OC,-2.4%,-0.2%,-19.3%
Cc1ccc(C)c(OCCCC(C)(C)C(=O)O)c1,1.7%,-0.3%,1.8%
S=C(c1ccc2c(c1)OCO2)N1CCCCC1,1.1%,-1.6%,-0.2%
O=C(Nc1cccc(-c2nc3ncccc3o2)c1)c1ccccc1,2.8%,-0.9%,-1.6%
COc1ccccc1OCC(O)COC(N)=O (configuration not stated),-3.8%,-1.3%,-6.8%
O=c1cc(-c2ccc3c(c2)OCCO3)oc2ccc(Cl)cc12,0.8%,-0.6%,0.9%

SMILES,inhibition [1],inhibition [2],inhibition [3]
O=C(/C=C/c1ccccc1)NCC1(c2ccccc2)CCOCC1,-1.5%,0.4%,3%
COC(=O)CN1CC(=O)N(c2ccccc2)C1=S,-0.8%,0%,-1%
CCc1cc(=O)oc2cc(OCC=C(C)C)ccc12,2%,0.5%,0.2%
Cc1ccc(CN2CCN(Cc3cn[nH]c3C3CCCCC3)CC2CCO)cc1 (configuration not stated),-1.3%,-0.4%,-2.1%
Cc1ccsc1/C=C/C1=NCCCN1C,-0.9%,1.6%,-3.7%
Cc1ccc(/C(=C\CN2CCCC2)c2ccccn2)cc1,-2%,0.3%,11.9%
CCCCOc1cc(C(=O)NCCN(CC)CC)c2ccccc2n1,8.5% and -0.1%,1.5% and -0.6%,-1.9% and 2.1%
Cc1ccc(/C=N/Nc2nc(C(C)(C)C)cs2)o1,-1%,-0.3%,-6.6%
CC(C)(C)N1NC2(CCCCC2)NC1=S,4.9%,-1.4%,-1.4%
COc1ccc2cc([C@H](C)C(=O)O)ccc2c1,0.3%,-0.1%,-2.6%
CN=C(NC#N)NCCSCc1nc[nH]c1C,-0.4%,0.9%,-3.5%
CC[N+](C)(C)Cc1ccccc1Br,2.1%,-0.1%,0.6%
COC(=O)c1ccc(=O)n(Cc2ccco2)c1,3.3%,-0.2%,3.8%
CCc1cc2c3c(c(=O)oc2cc1O)CCCC3,-1.1%,2.2%,4.1%
CC(=O)O[C@]1(C(C)=O)CC[C@H]2[C@@H]3C=C(C)C4=CC(=O)CC[C@]4(C)[C@H]3CC[C@@]21C,2%,1.2%,-4.2%
COc1cc2c(cc1OC)-c1nnc(C)n1C(C)(C)C2,0.7%,0.2%,-2.5%
O=C(NCc1ccc2c(c1)OCO2)c1ccc2c(c1)OCCO2,2%,0.7%,-0.5%
O=C(CCCN1C(=O)/C(=C\c2cccs2)SC1=S)Nc1ccccn1,4%,5.2%,18.8%
C=C(C)c1nc2cc(OC)c(OC)cc2c(=O)o1,-7.9%,-1.3%,0.1%
O=C(O)CCCCCCNC(=O)c1cncc(O)c1,-1.8%,0.2%,7.5%
CC(C)C1Cc2[nH]c(=O)c(C(=O)O)cc2CO1 (configuration not stated),2.3%,-0.9%,-1.4%
COc1cccc(C2CC(=O)C3=C(C2)Nc2ccccc2N(C(=O)CCC(=O)O)C3c2ccc(F)cc2)c1 (configuration not stated),1.3%,0.4%,5.1%
